From PubChem BioAssay AID686971 (National Center for Advancing Translational Sciences (NCATS), 2013) come the findings set out here.

Screen size: about 360,000 compounds; about 7,500 (2.1%) were called active. About 8% were inconclusive and are not listed. The call rests on the fitted dose curve; in most records, active means well fitted cell-killing curve with a large enough effect; inconclusive means small, poorly fitted or top-dose-only effect, or effect the other way, or another doubt; inactive means no such curve, though single readings can be large or run the other way. Shown is part of a subset that was picked to be rich in actives. Entries that show only a call come without a potency.
Potency means the concentration at half of the fitted maximal effect.

A short description of the experiment: qHTS for induction of synthetic lethality in tumor cells producing 2HG: qHTS for the HT-1080-IDH1KD cell line. The settings on record: HT-1080 IDH1 knockdown viability, ATP luminescence, 48 h; series mostly up to 46.1 µM. A digest of the protocol: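 Knockdown cells (IDH1KD HT-1080) received compounds 2 h after plating at 750 cells/well and were kept 48 h at 37 °C in 5% FBS RPMI. A CellTiter-Glo luminescence read gave % activity for curve fitting.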
`CC(=O)c1cc(CN2CCC(C(=O)Nc3cccc(-c4cscn4)c3)CC2)cs1`: the Potency entry was “inactive”. `CC(C)NC(=O)Nc1ccc2c(c1)C(=O)N([C@H](C)CO)C[C@H](C)[C@@H](CN(C)Cc1ccc(C(F)(F)F)cc1)OCCCC[C@@H](C)O2`: the Potency entry is “inactive”. With `CCOC(=O)[C@H]1Nc2ccc(Cl)cc2[C@@H]2[C@H]1C1CC(c3ccccc31)N2C(=O)OCc1ccccc1` (some centres not stated), the Potency entry was “inactive”. To `COc1ccc(-c2[nH]ncc2CN(C)Cc2c(C)n[nH]c2C)c(OC)c1` belongs “inactive”; to `CC1CCCCN1S(=O)(=O)c1ccc(C(=O)Nc2nnc(-c3cccs3)o2)cc1` (configuration not stated), 8.2 µM (active); to `C[C@@H]1CN([C@H](C)CO)C(=O)c2cc(-c3ccc(F)cc3)cnc2O[C@H]1CN(C)C(=O)c1ccc(F)cc1`, “inactive”. To `CCOc1ccc(C2C(C(=O)NC)=C(C)Nc3nc4ccccc4n32)cc1OC` (configuration not stated) belongs “inactive”; to `CC1(C)CN(Cc2cccnc2)C(=O)[C@H]1CC(=O)Nc1ccc(Br)cc1`, “inactive”; to `CCOC(=O)Cc1ncccc1C(=O)Nc1ccc(OC)cc1`, “inactive”.

For the compound `Cc1ccsc1C(=O)OCC(=O)c1cc(C)n(CC2CCCO2)c1C` (configuration not stated), the Potency entry is “inactive”. `O=C(COC(=O)Cc1ccc(Cl)cc1Cl)NCc1ccco1`: the Potency result was “inactive”. `Oc1ccc(/C=N/Nc2nc(-c3ccccc3F)nc3ccccc23)c(O)c1`: the Potency was 11.6 µM (active). To `CCOC(=O)N1CCN(C(=O)C2CCN(S(=O)(=O)c3cc(Cl)ccc3OCC)CC2)CC1` belongs “inactive”. In the case of `CC1=C(C)CC(C(=O)NNC(=O)c2ccccc2O)C(C(=O)O)C1` (configuration not stated), the Potency entry is “inactive”. As for `Cc1ccc(NC(=S)N(CCCN2CCC(C)CC2)Cc2ccco2)cc1`, the Potency entry was “inactive”. For `C[C@H](CO)N1C[C@H](C)[C@@H](CN(C)C(=O)C2CCCCC2)OCc2cnnn2CCCC1=O`, the Potency result is “inactive”. `COc1ccccc1CCNC(=O)C(=O)NCCC1CCCCN1S(=O)(=O)c1cccs1` (configuration not stated): the Potency entry was “inactive”. To `Cc1ccc(S(=O)(=O)N2CCN(c3ncnc4ccccc34)CC2)cc1` belongs “inactive”; to `Cc1ccc(C(=O)Nc2c(-c3ccccc3)[nH][nH]c2=O)cc1`, “inactive”.

With `Cc1ccc(Cc2c(-c3ccc(C)cc3)nc3c4ccccc4ccn23)cc1`, the Potency entry was “inactive”. Regarding `Oc1c(Cl)cc(Cl)c(Cl)c1Cc1c(O)c(Cl)cc(Cl)c1Cl`, the Potency was 7.31 µM (active). On to `COc1ccc2c(c1)C(C)=CC(C)(C)N2C(=O)CNCc1ccc2c(c1)OCO2`, for which the Potency is 8.91 µM (active). On to `CCC(=O)N1CCCC1(C)C(=O)Nc1ccc2c(c1)CCN2C(C)=O` (configuration not stated), for which the Potency result was “inactive”. For the compound `CNc1cncc(-c2cccc(C(=O)N3CCOCC3)c2)n1`, the Potency result was “inactive”.

For the compound `CCc1ccccc1NC(=O)[C@@H]1CCC(=O)N1C1OC(=O)c2c1ccc(OC)c2OC` (some centres not stated), the Potency entry was “inactive”. As for `COc1ccc(CNC(=O)C2CC(c3ccc(C(F)(F)F)cc3)=NO2)cc1` (configuration not stated), the Potency entry is “inactive”. Turning to `COc1ccc([C@H]2C[C@@H](n3cc(COC(=O)c4ccccc4)nn3)[C@H](O)CN2C(=O)c2cccs2)cc1`, the Potency entry was “inactive”.

On to `CCc1cc(C(=O)N(CC)CC(=O)Nc2c(F)cccc2F)sc1C`, for which the Potency entry is “inactive”.

Consider `C[C@H](CO)N1C[C@H](C)[C@@H](CN(C)S(=O)(=O)c2ccc(Oc3ccccc3)cc2)OCc2cn(nn2)CCCC1=O`, for which the Potency result is “inactive”.

For the compound `Cc1cc(C)n(-c2nc(C(F)(F)F)nc3ccccc23)n1`, the Potency entry is “inactive”. As for `CCCC(=O)N1CCC1(C)C(=O)Nc1ccc(-n2cncn2)cc1` (configuration not stated), the Potency result was “inactive”.

For the compound `O=C(CSc1nc(Nc2ccccc2)nc(N2CCOCC2)n1)Nc1cc(Cl)ccc1O`, the Potency is 18.4 µM (active). In the case of `O=C(COC(=O)c1ccccc1C(=O)N1CCN(c2ccccc2)CC1)NCc1ccccc1`, the Potency entry is “inactive”. For `COc1ccc(CCNS(=O)(=O)c2cccc3cccnc23)cc1OC`, the Potency entry was “inactive”. Regarding `COc1cc(/C=N/NC(=O)c2cc(-c3ccccc3C)nc3ccccc23)cc(OC)c1O`, the Potency entry was “inactive”. For `Cc1nc(C(F)(F)F)ccc1C(=O)N1CCC1(C)C(=O)NS(=O)(=O)c1ccccc1Cl` (configuration not stated), the Potency entry was “inactive”. As for `Nc1nc2c(ncn2[C@@H]2O[C@H](CNCc3ccc(OCCCN4CCOCC4)cc3)[C@@H](O)[C@H]2O)c(=O)[nH]1`, the Potency entry was “inactive”. Regarding `O=C1/C(=C\c2ccc([N+](=O)[O-])cc2)CS(=O)(=O)C/C1=C/c1ccc([N+](=O)[O-])cc1`, the Potency was 3.66 µM (active). Consider `CCC(C)C(CO)NC(=O)/C=C/[C@H]1O[C@@H](n2cnc3c(NC(=O)c4ccccc4)ncnc32)[C@H](O)[C@@H]1O` (some centres not stated), for which the Potency result is “inactive”. As for `Cc1ccc(S(=O)(=O)N[C@H]2CCC[C@@H]2O)cc1`, the entry is “inactive”. To `OC[C@@H]1CN(Cc2ccc(Cl)cc2)C[C@H](n2cnc3c(NCc4ccncc4)ncnc32)O1` belongs “inactive”; to `COc1ccc(CCNC(=O)Nc2ccc3c(c2)c(=O)n(C)n3C)cc1OC`, “inactive”; to `C[C@@H]1CC[C@@]2(OC1)O[C@H]1C[C@H]3[C@@H]4CC=C5C[C@@H](O)[C@H](O)C[C@]5(C)C4CC[C@]3(C)[C@H]1[C@@H]2C` (some centres not stated), “inactive”.

As for `CCCCC[C@H](C)N1C[C@@H](COCc2ccccc2)Oc2cc(N3CC[C@@H](N(C)C)C3)ccc2S1(=O)=O`, the Potency was 18.4 µM (active).

In the case of `O=c1cc(CN2CCCCCCC2)c2c(ccc3ccccc32)o1`, the Potency result is “inactive”. For `COc1ccc(CNC(=O)CCn2cccc2)cc1`, the Potency entry is “inactive”. To `CCOCCC(=O)Nc1ccc2c(c1)c(=O)n(C)n2-c1ccc2ccccc2c1` belongs 1.46 µM (active); to `CC(=O)Nc1cccc(Nc2ccc(C#N)cc2)c1`, “inactive”.

Consider `O=S(=O)(NCCCc1ccccc1)c1ccc(Br)cc1`, for which the Potency result is “inactive”. To `Cc1cccc(CS(=O)(=O)c2ncc(Cl)c(C(=O)Nc3ccc(F)cc3)n2)c1` belongs 16.4 µM (active); to `Cc1nc(N2CCN(c3ccccn3)CC2)c2c(C)c(C(=O)Nc3ccc(F)cc3)sc2n1`, “inactive”; to `Cc1ccc(-c2nc3c(C)cc(Br)cn3c2Cc2ccccc2)cc1`, “inactive”.

For the compound `O=C(NCc1ccccc1)C1c2ccccc2OCC(=O)N1CCCN1CCOCC1` (configuration not stated), the Potency entry is “inactive”. In the case of `COc1cccc(/C=N/NC(=O)CNC(=O)c2ccc(S(=O)(=O)N3CCOCC3)cc2)c1OC`, the Potency result was “inactive”. As for `COc1ccc(C(CCN(Cc2ccc(OC)c(OC)c2)C(=O)CCl)c2ccccc2)cc1` (configuration not stated), the Potency was 16.4 µM (active).

As for `COc1ccc(C(=O)N2CCCCC2c2cc(C(=O)Nc3ccc(F)c(Cl)c3)no2)cc1` (configuration not stated), the Potency entry is “inactive”. In the case of `C[C@@H]1CN([C@@H](C)CO)S(=O)(=O)c2ccc(C#Cc3cccc(F)c3)cc2O[C@H]1CN(C)S(=O)(=O)c1cn(C)cn1`, the Potency result is “inactive”. Consider `COc1ccc(S(=O)(=O)N2CCCCC2c2cc(C(=O)NCc3ccc(F)cc3)no2)cc1` (configuration not stated), for which the Potency entry was “inactive”.

For `COC(=O)C1=CN(Cc2ccc(OC)c(OC)c2)C=C(C(=O)OC)C1c1cccs1`, the Potency result was “inactive”. As for `O=C(Cc1c(O)c2ccccc2[nH]c1=O)NCc1ccccc1`, the entry is “inactive”.

For the compound `Cc1nc(/N=C(\N)NC(=O)NC2CCCCC2)nc2ccccc12`, the Potency was 14.6 µM (active). As for `CN(C)S(=O)(=O)Oc1ccccc1C(=O)Nc1ccccc1Cl`, the entry is “inactive”. `CSCc1nnc(NC(=O)c2ccc(S(=O)(=O)N3CCCCC3C)cc2)o1` (configuration not stated): the Potency entry is “inactive”. On to `CCc1nc(C)cn1S(=O)(=O)c1cc(OC)c(C)cc1C`, for which the Potency result was “inactive”. Turning to `COc1ccc(-c2cnc3c(c2)C(=O)N([C@H](C)CO)C[C@@H](C)[C@H](CN(C)Cc2ccccc2)O3)cc1`, the Potency entry is “inactive”. `CN1CCN(C2Cc3ccc(Cl)cc3Sc3ccc(F)cc32)CC1` (configuration not stated): the Potency was 13 µM (active).

Turning to `Oc1ccc(N=Nc2nccs2)c(O)c1`, the Potency was 4.11 µM (active).
